# TDP1 cell noCPT = qHTS for Inhibitors of human tyrosyl-DNA phosphodiesterase 1 (TDP1): qHTS in cells in absence of CPT; DT40 Tdp1-/- hTDP1 cells, no CPT, ATP luminescence, 48 h; Potency, µM (series often up to 46.2 µM), for the others: at the highest dose activity change, negative = growth inhibition, usual class: inhibitors; actives 15% (n = 420,000); further: potency means the concentration at half of the fitted maximal effect; on the % scale 0 is the no-effect control and ±100 the full control effect; nearly all actives have a fitted effect of over 55% in size
#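 Seeded 400 DT40-hTDP1 cells/well (vehicle DMSO, no 20 nM CPT); pinned compounds; ≥48 hr at 37 °C; CellTiter-Glo luminescence as viability measure.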
# TDP1 inh = inhibitors of human tyrosyl-DNA phosphodiesterase TDP1 | Q9NUW8 | recombinant TDP1, AlphaScreen DNA substrate cleavage | Potency, µM (series often up to 130 µM), for the others: top-dose activity change, negative = inhibition, usual class: inhibitors | actives 0.28% (n = 350,000); further: potency means the concentration at half of the fitted maximal effect; on the % scale 0 is the no-effect control and ±100 the full control effect; nearly all actives have a fitted effect of over 40% in size
# Target sequence (Q9NUW8 whole entry, looked up): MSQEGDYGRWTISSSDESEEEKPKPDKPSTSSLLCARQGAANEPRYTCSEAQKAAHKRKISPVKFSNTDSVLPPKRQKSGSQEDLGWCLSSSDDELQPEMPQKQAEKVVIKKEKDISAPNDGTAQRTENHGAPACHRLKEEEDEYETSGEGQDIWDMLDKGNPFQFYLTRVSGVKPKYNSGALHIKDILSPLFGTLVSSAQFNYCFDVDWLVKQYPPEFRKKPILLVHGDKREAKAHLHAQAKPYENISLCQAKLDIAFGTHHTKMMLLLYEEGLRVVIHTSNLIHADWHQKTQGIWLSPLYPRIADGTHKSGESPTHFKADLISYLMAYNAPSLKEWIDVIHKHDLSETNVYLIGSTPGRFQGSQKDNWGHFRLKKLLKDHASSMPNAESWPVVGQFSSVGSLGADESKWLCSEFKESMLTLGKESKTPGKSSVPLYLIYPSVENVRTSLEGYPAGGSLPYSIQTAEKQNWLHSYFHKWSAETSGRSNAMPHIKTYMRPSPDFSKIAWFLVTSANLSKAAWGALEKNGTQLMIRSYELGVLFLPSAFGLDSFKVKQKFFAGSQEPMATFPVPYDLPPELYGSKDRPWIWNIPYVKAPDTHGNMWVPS
#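 Here, a 5' biotin and 3' phosphotyrosine-FITC DNA oligonucleotide reports Tdp1 activity: intact substrate bridges AlphaScreen beads, while cleavage leaves a 3' phosphate and drops signal. All incubations at room temperature.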
# DT40 TDP1 CPT = growth inhibition of DT40 Tdp1-/-;hTDP1 cells with camptothecin (screen for TDP1 inhibitors). Potency, µM (titrated, usually from 46.2 µM), without a hit: at the top dose activity change, negative = growth inhibition, most hits filed as inhibitors. chicken DT40 Tdp1-/-;hTDP1 cells + 20 nM CPT, ATP luminescence, 48 h. actives 12% (n = 420,000). AID 686979; further: potency means the concentration at half of the fitted maximal effect; on the % scale 0 is the no-effect control and ±100 the full control effect; nearly all actives have a fitted effect of over 55% in size
#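 Chicken DT40 Tdp1-/- cells stably complemented with human TDP1 were seeded at 400 cells/well in medium containing 20 nM camptothecin, exposed to pin-transferred compounds, and grown at 37 °C for at least 48 hr. Viability was read as ATP luminescence.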
# HepG2 tox = kills HepG2 cells in TGF-b inhibitor counter-screen | actives 0.76% (n = 410,000) | HepG2 CAGA-GFP viability, ATP luminescence, 18 h | AID 588856 | Potency, µM (doses to about 46.1 µM), for the others: top-dose activity change, negative = cytotoxicity, hits mostly cytotoxic; further: potency means the concentration at half of the fitted maximal effect
#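 HepG2 CAGA-GFP cells (1000/well, DMEM with 1% FBS) received compound, then TGF-beta at 500 pg/mL final, and were incubated 18 hours at 37 degrees C. Viability was read by CellTiter-Glo luminescence. Media-only wells were set as complete cell-killing and DMSO as no toxicity.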
# TGFb SMAD3 inh = inhibitors of TGF-b signaling; HepG2 CAGA-GFP TGF-b/SMAD3 reporter, GFP fluorescence, 18 h; TGF-beta stimulated, 500 pg/mL final; Potency, µM (top dose mostly 46.1 µM), inactives show top-dose activity, negative = inhibition, actives largely listed as inhibitors; actives 1.2% (n = 410,000); further: potency means the concentration at half of the fitted maximal effect; on the % scale 0 is the no-effect control and ±100 the full control effect; nearly all actives have a fitted effect of over 65% in size
#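 TGF-beta reporter screen: HEPG2 CAGA-GFP, 1% FBS, 500 pg/mL TGF-beta final, 18 h; per-cell GFP summed per well; curves fitted and categorized by class.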
# IL1B secr inh = inhibitors of inflammasome signaling (IL-1 beta secretion) | THP-1 LPS/ATP IL-1B secretion, AlphaLISA, 16 h; active compounds read low | activity change, % at 57.5 µM | actives 4.7% (n = 360,000); in the data active means activity change below about -50%; inconclusive means mostly about -30% to -49%; further: on the % scale 0 is the no-effect control and ±100 the full control effect
#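 Secreted IL-1B measured by AlphaLISA bead assay after 16 h compound exposure of THP-1 cells; compounds (final up to 57.5 uM) added 1 h before LPS (250 ng/mL) and ATP (1.25 mM) stimulation; lower signal means less secretion.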
# The depositor's hits bear a star; ? = inconclusive; . = no result given; [ ] = dose if it differs, or a comment. Only some compounds are listed: those with a hit (about 19% of all), similar ones and a draw of the others. Unless noted, the call rests on the fitted dose curve; in most records, active means well fitted curve in the direction sought with a large enough effect; inconclusive means small, poorly fitted or top-dose-only effect, or another doubt; inactive means no such curve, though single readings can be large; an effect the other way counts as inactive or inconclusive.
SMILES,TDP1 cell noCPT,TDP1 inh,DT40 TDP1 CPT,HepG2 tox,TGFb SMAD3 inh,IL1B secr inh
Cc1ccc(Cl)cc1N1CCN(C(=O)c2cn(C)c3ccc(S(=O)(=O)N4CCC(C)CC4)cc3c2=O)CC1,-16%,-9%,1%,5%,-6%,.
CCCC(O)(c1ccc(Cl)cc1)C(CN1CCOCC1)c1ccc(Cl)cc1 (centres undefined),?,.,?,-55%,?,-13
COc1ccc(-c2cc(=O)oc3cc(OC(C)C(=O)NCCCn4ccnc4)ccc23)cc1 (centres undefined),21µM*,.,18µM*,-19%,2%,51
O=C(O)CCCCCN1C(=O)/C(=C\c2ccncc2)SC1=S,23µM*,0%,23µM*,0%,3%,-99*
Cc1cc(C(=O)N2CCc3ccccc32)n(-c2ccccc2)n1,18µM*,10%,?,-54%,-11%,36
Cc1cc2n(n1)CCCN2C(=O)Nc1ccccc1C(F)(F)F,-18%,2%,-20%,-3%,-24%,.
CC(NC(=O)CCc1nnc(-c2ccc(-c3ccccc3)cc2)o1)c1nccs1 (centres undefined),21µM*,4%,26µM*,-4%,-16%,-15
O=C(c1ccccn1)N1CCN(S(=O)(=O)c2ccc3ccccc3c2)CC1,-27%,3%,-2%,-4%,-20%,24
CCOC(=O)CN1C(=O)S/C(=C\c2ccc(-c3ccc(C(=O)O)c(Cl)c3)o2)C1=O,3%,8.9µM*,-5%,6%,12%,?
O=C(CNC(=O)c1ccccc1)N[C@@H](C(=O)Nc1cc(C(F)(F)F)ccc1Cl)c1ccccc1,.,-2%,.,.,.,.
COCCCNC(=O)c1c(NC(=O)Cc2coc3cc(C)cc(C)c23)sc2c1CCCC2,?,5%,?,-40%,?,.
Cc1ccc(-c2nn(Cc3ccccc3)cc2/C=C/C(=O)O)cc1,-1%,9%,-10%,-8%,-4%,42
CCn1nc(C)c2c(-c3ccccc3)cc(=O)n(C(C)C(=O)NCCC(C)C)c21 (centres undefined),?,3%,18µM*,-18%,-1%,.
Nc1nc(=S)c2ncn([C@@H]3O[C@H](CO)[C@@H](O)[C@H]3O)c2[nH]1,1.8µM*,.,1.6µM*,-1%,0%,0
C#CCOCCOCCOCCNc1nc(N2CCN(C(=O)[C@H]([C@@H](C)CC)n3cc([C@@H](N)CC(C)C)nn3)CC2)nc(N2CCN(C(=O)[C@H](CCCCN)n3cc([C@@H](N)CO)nn3)CC2)n1,0%,5%,?,-8%,8%,-8
C=C1NN(CC#N)C(=O)N1c1ccc(OCc2ccccc2)cc1,?,.,8%,-13%,7%,.
Cc1ccc(C(=O)NNCC(=O)Nc2ccc(Cl)cc2F)cc1,-29%,-1%,-2%,1%,-12%,-2
CCCCN(C)C(=O)CN1C(=O)c2cccnc2Oc2ccc(Cl)cc21,?,10%,-27%,2%,0%,.
CCCCCNC(=O)C(c1cccc2ccccc12)n1c(=O)c(-c2ccccc2)nc2ccccc21 (centres undefined),15µM*,.,13µM*,.,.,0
CCOc1ccc2nc(NC(=O)C3=NN(c4ccccc4)C(=O)CC3)sc2c1,26µM*,8%,?,-3%,-24%,20
CCc1cccc(C)c1NC(=O)CN(C)Cc1ccc(Br)cc1,?,1%,21µM*,-3%,-9%,-57*
CCc1nc(Nc2ccc(OC)cc2OC)c2oc3ccccc3c2n1,21µM*,.,7.3µM*,-29%,-20%,-12
Cc1cccc(-c2cc(C(=O)Nc3ccc4c(c3)OCCO4)c3ccccc3n2)c1,13µM*,7%,29µM*,-24%,0%,-20
O=C(COc1ccccc1)Nc1ccccc1F,-11%,.,25%,1%,1%,-1
O=C(Nc1cccc(S(=O)(=O)N2CCCC2)c1)c1ccc2ccccc2n1,23µM*,5%,21µM*,-15%,-19%,?
CCOC(=O)c1cnc2ccc(C(=O)OC)cc2c1Nc1cccc(C(=O)O)c1,10%,2%,20%,1%,18%,40

# Bioassay records (PubChem)
